Rows were chosen to be rich in hits. Some 1.8% of all compounds tested hit in one or more screens of this group.
MEX-5 binding: C. elegans MEX-5 TCR-2 RNA binding activity; activity score (negative = inhibition of binding), % at 10 µM; MEX-5/FITC-TCR2 RNA binding, fluorescence polarization; active compounds read low; Q9XUB2; 0.38% of 300,000 active;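 active = inhibition past about -25% in most replicates, and total fluorescence under double the plate's negative control median, limit read from the data; inconclusive = replicates evenly split on the limit, or fluorescence at least double controls; inactive = too little inhibition in most replicates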
Target sequence (Q9XUB2 whole entry, looked up): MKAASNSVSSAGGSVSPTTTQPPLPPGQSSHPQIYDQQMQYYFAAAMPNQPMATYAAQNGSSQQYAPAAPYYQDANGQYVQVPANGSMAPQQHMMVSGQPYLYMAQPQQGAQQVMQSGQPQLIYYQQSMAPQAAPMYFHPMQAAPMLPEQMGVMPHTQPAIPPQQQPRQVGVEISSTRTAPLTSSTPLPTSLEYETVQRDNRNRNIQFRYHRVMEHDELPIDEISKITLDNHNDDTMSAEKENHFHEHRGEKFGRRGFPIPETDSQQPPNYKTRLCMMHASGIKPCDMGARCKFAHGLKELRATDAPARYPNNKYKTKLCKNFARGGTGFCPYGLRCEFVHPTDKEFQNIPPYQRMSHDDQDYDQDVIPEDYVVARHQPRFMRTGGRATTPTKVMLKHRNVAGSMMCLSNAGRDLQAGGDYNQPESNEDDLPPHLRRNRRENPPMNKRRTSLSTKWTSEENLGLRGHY
EBV gp42 inh: EBV gp42 inhibition. inhibition, % (tested at 21.74 µM). AID 1085. 0.42% of 220,000 active. Fluorescence polarization binding assay, mP read-out. Q1HVG2; in the data active = inhibition above about 50%
MLLE-PAM2 inh: blocks PAM2 peptide binding to the PABP1 MLLE domain; GST-MLLE / FITC-PAM2 fluorescence polarization; inhibition, % at 20 µM; 0.36% of 360,000 active; P11940; in the data active = inhibition above about 35%, passing the limit was not always enough
PABP polyA inh: blocks human PABP binding to poly(A) RNA; P11940; fluorescence polarization; calls only at 35 µM; 1% of 290,000 active; AID 2014;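 note: calls also rest on retests at 20 µM and on dose response follow-up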
eIF4H inh: inhibitors of RNA binding by human eIF4H; Q15056; eIF4H fluorescence polarization binding assay; inhibition, % at 35 µM; 0.94% of 290,000 active;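 note: calls also rest on retests at 20 µM and on dose response follow-up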
Large screens that a line does not name were inactive. Unless noted, the rule behind the calls is not given here.

CCCCc1c(O)nc(SCC(=O)Nc2cccc3ccccc23)n(-c2ccccc2OC)c1=O	MLLE-PAM2 inh 41 (no result: EBV gp42 inh)
COc1cc(/C(C)=N/NC(=O)c2nnn(-c3nonc3N)c2-c2cccs2)ccc1O	none (no result: EBV gp42 inh)
CN(CC(=O)Nc1ccccc1N1CCOCC1)CC(=O)Nc1ccc(F)c(F)c1F	none
N=c1c(S(=O)(=O)c2ccc(Cl)cc2)cc2c(=O)n3ccccc3nc2n1CC1CCCO1 (stereo not drawn)	none (no result: EBV gp42 inh)
CC1OC2CC(=O)OC2C2=C1C(=O)c1c(O)cccc1C2=O (stereo not drawn)	none (no result: MEX-5 binding, EBV gp42 inh, PABP polyA inh, eIF4H inh)
O=C(O)C(Cc1ccccc1)N1C(=O)/C(=C/C=C/c2ccco2)SC1=S (stereo not drawn)	PABP polyA inh active, eIF4H inh 85
O=C(CNc1cccc2ccccc12)N/N=C/c1ccc([N+](=O)[O-])o1	PABP polyA inh active, eIF4H inh 85
CCc1c(C)sc(NC(=O)CC#N)c1C#N	PABP polyA inh active, eIF4H inh 74
CCc1c(O)nc(SCC(=O)Nc2ccccc2)n(-c2ccccc2C)c1=O	none (no result: MEX-5 binding, EBV gp42 inh, PABP polyA inh, eIF4H inh)
O=C(N/N=C/c1ccc([N+](=O)[O-])o1)c1cc(-c2ccncc2)nc2ccccc12	PABP polyA inh active, eIF4H inh 68
Cc1ccc(CNCc2cc3c(C(C)(C)C)nn(-c4ccccc4)c3[nH]c2=O)cc1	none
COc1ccc([C@H]2N[C@]3(CCCN(Cc4ccc(C)cc4)C3=O)[C@H]3C(=O)N(Cc4ccccc4)C(=O)[C@@H]23)cc1	none (no result: MEX-5 binding, EBV gp42 inh, PABP polyA inh, eIF4H inh)
N#CC(C#N)=Cc1ccc(-c2ccc(S(=O)(=O)N=C(N)N)cc2)o1	MEX-5 binding -37.9
O=Nc1c(O)[nH]c2ccc(F)cc12	none
Cc1ccc(C2C(C(=O)c3ccco3)=C(O)C(=O)N2c2ncccn2)cc1 (stereo not drawn)	none
C=C(C)C(=O)Nc1cccc(C2=NOC3(C2)C[C@H](C(N)=O)N(C(=O)/C=C/C)C3)c1 (stereo partly drawn)	PABP polyA inh active, eIF4H inh 88
CC(=O)Nc1ccc2c(c1)Cc1cc(N3C(=O)C=CC3=O)ccc1-2	none (no result: MEX-5 binding, EBV gp42 inh, PABP polyA inh, eIF4H inh)
CCn1c(O)c(C=Nc2ccccc2)sc1=S	none (no result: MLLE-PAM2 inh)
N=c1oc2cc(O)ccc2cc1C(=O)Nc1ccc(Br)cc1	none (no result: EBV gp42 inh)
CCOc1ccc(NC(=O)CCN2C(=S)NC(C)(C)CC2C)cc1 (stereo not drawn)	PABP polyA inh active, eIF4H inh 5.7
O=c1[nH]c2cc3c(cc2cc1CN(CCc1ccccc1)Cc1nnnn1C1CCCC1)OCCO3	PABP polyA inh active, eIF4H inh 97 (no result: MLLE-PAM2 inh)
O=C(CSc1ncn(-c2ccccc2)n1)c1cccs1	MLLE-PAM2 inh 38
N#CC(C(=O)NC1CC1)c1nc2ccccc2nc1N1CCCC1 (stereo not drawn)	none
COC(OC)c1ccnc(-c2ccc(OC(=O)c3cccs3)cc2)n1	EBV gp42 inh 59
COc1cc(NC(=O)CCN2CCN(c3ccccc3OC)CC2)cc(OC)c1	none (no result: MEX-5 binding, EBV gp42 inh, PABP polyA inh, eIF4H inh)
COc1ccc(C(=O)/C=C/c2ccc(N3CCCCC3)c([N+](=O)[O-])c2)cc1	PABP polyA inh active, eIF4H inh active
Cc1cc(Sc2ncnc(N)c2[N+](=O)[O-])ncn1	MLLE-PAM2 inh 46
COc1ccc(CC(N)c2csc(Nc3ccc(C(=O)c4ccccc4)cc3)n2)cc1 (stereo not drawn)	none (no result: MEX-5 binding, EBV gp42 inh, PABP polyA inh, eIF4H inh)
CC(C)N(C)c1ncnc2c1ncn2[C@H]1CN(Cc2ccc(F)cc2)C[C@@H](CO)O1	none (no result: MEX-5 binding, EBV gp42 inh, PABP polyA inh, eIF4H inh)
Oc1ccc2ccccc2c1/C=N/n1cnnc1	none
COc1ccc(OC)c(NC(=O)Nc2nc(C(N)CCc3ccccc3)cs2)c1 (stereo not drawn)	none (no result: MEX-5 binding, EBV gp42 inh, PABP polyA inh, eIF4H inh)
N#C/C(=C\c1c(N2CCN(Cc3ccccc3)CC2)nc2ccccn2c1=O)S(=O)(=O)c1ccccc1	PABP polyA inh active, eIF4H inh inconclusive (no result: EBV gp42 inh)
Cc1cccc(OCc2ccccc2)n1	none (no result: MEX-5 binding, EBV gp42 inh, PABP polyA inh, eIF4H inh)

High-throughput results from PubChem.
